Measured values taken from PubChem BioAssay (NCI).
The panel holds about 83,000 compounds, 20% with a hit somewhere; the sample as a whole holds those more often.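 The test compound was applied at a single concentration to cells in 96-well plates for 48 hours, and percent growth was recorded.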 Calls of active or inactive are those of the source. The calls were made as follows: active = growth percent below 10; inactive = the rest.

How the values were obtained:
Experiment in all cases: NCI-60 one-dose screen, 48 h (100 = growth as untreated, 0 = no growth, -100 = all killed)
Details in all cases: 10 µM unless noted
NCI-H23 lung = system: NCI-H23 lung
NCI-H226 lung = system: NCI-H226 lung
NCI-H322M lung = system: NCI-H322M lung
HOP-62 NSCLC = system: HOP-62 NSCLC
HOP-92 NSCLC = system: HOP-92 NSCLC
NCI-H522 lung = system: NCI-H522 lung
A549/ATCC NSCLC = system: A549/ATCC NSCLC
786-0 renal = system: 786-0 renal
COLO 205 colon = system: COLO 205 colon
NCI-H460 lung = system: NCI-H460 lung

Measured: growth

CCN1C(=O)/C(=C/C(=O)OC)S/C1=N\NC(=O)c1cc2ccc1/C=C\c1ccc(cc1)/C=C\2
inactive: NCI-H23 lung 99.6% | NCI-H226 lung 92.7% | NCI-H322M lung 92.3% | HOP-62 NSCLC 101% | HOP-92 NSCLC 81.6% | NCI-H522 lung 59.7% | A549/ATCC NSCLC 96.6% | 786-0 renal 90.6% | COLO 205 colon 108%

O=C1/C=C/[C@@H](O)[C@@H]2C[C@@H](O)C[C@H]2/C=C/CCC[C@H](CCc2cccc3ccccc23)O1
inactive: NCI-H322M lung 25.2% | HOP-62 NSCLC 21.8% | HOP-92 NSCLC 46.5% | A549/ATCC NSCLC 19.3%
active: NCI-H23 lung -36% | NCI-H226 lung -62% | NCI-H522 lung -25.8% | 786-0 renal -44.7% | COLO 205 colon -91.9%

O=C(NNc1nc2c(F)cccc2n2cccc12)c1cnccn1
active: NCI-H522 lung 2.24% | COLO 205 colon -4%
inactive: NCI-H23 lung 24.8% | NCI-H226 lung 31.7% | NCI-H322M lung 25.5% | HOP-62 NSCLC 30.2% | HOP-92 NSCLC 67.4% | A549/ATCC NSCLC 15.7% | 786-0 renal 27.4%

COc1ccc(Cc2cnc(NC(=O)c3ccc4c(c3)OCCO4)s2)cc1
inactive: NCI-H23 lung 18.8% | NCI-H322M lung 41.3% | HOP-62 NSCLC 29.1% | HOP-92 NSCLC 57.8% | A549/ATCC NSCLC 16.1% | 786-0 renal 26.6%
active: NCI-H226 lung 1.86% | NCI-H522 lung -2.66% | COLO 205 colon -6.28%

CC(C)(C)c1ccc(NS(=O)(=O)c2ccc3nc(NC(=O)c4cnccn4)[nH]c3c2)cc1
inactive: NCI-H23 lung 52% | NCI-H226 lung 44.3% | NCI-H322M lung 41.9% | HOP-62 NSCLC 53.4% | HOP-92 NSCLC 36.7% | NCI-H522 lung 20.4% | A549/ATCC NSCLC 38.8% | 786-0 renal 30% | COLO 205 colon 21.7%

CCCOc1ccc(/C=N/Nc2cc(C)nc3ccc(Cl)cc23)cc1
inactive: NCI-H23 lung 75.9% | NCI-H226 lung 88.3% | NCI-H322M lung 62.1% | HOP-62 NSCLC 75.2% | HOP-92 NSCLC 69.2% | NCI-H522 lung 86.9% | A549/ATCC NSCLC 36.9%
active: 786-0 renal -86.4% | COLO 205 colon -80.7%

CCNC(=O)Oc1ccc(/C(=C(\C)c2ccccc2)c2ccc(OCCN(CC)CC)cc2)cc1
inactive: NCI-H23 lung 78.9% | NCI-H226 lung 95.6% | NCI-H322M lung 99% | HOP-62 NSCLC 96.2% | HOP-92 NSCLC 70.9% | NCI-H522 lung 93.7% | A549/ATCC NSCLC 65.5% | 786-0 renal 66.3%

Cc1ccc(/C=C(/C#N)n2nnc3cccc(F)c32)cc1
active: NCI-H23 lung 4.73% | HOP-92 NSCLC -6.05% | 786-0 renal 1.78%
inactive: NCI-H226 lung 23% | NCI-H322M lung 16.3% | HOP-62 NSCLC 21.8% | NCI-H522 lung 11.6% | A549/ATCC NSCLC 11.5%

CC(=O)Nc1ccc(-n2cnc3cc(-c4ccc(OCCN5CCCCC5)cc4)ccc32)cc1
inactive: NCI-H23 lung 73.2% | NCI-H226 lung 74.1% | NCI-H322M lung 104% | HOP-62 NSCLC 82.5% | HOP-92 NSCLC 105% | NCI-H522 lung 91.9% | COLO 205 colon 107%
active: A549/ATCC NSCLC -3.26% | 786-0 renal -40.9%

CNCCOc1nc2c3cnccc3cc(-c3cc(OC)c(OC)c(OC)c3)c2c2ccncc12
active: NCI-H23 lung -49.1% | NCI-H226 lung -42.5% | NCI-H322M lung -4.74% | HOP-62 NSCLC -39% | HOP-92 NSCLC -20.8% | NCI-H522 lung -62.7% | A549/ATCC NSCLC -8.59% | 786-0 renal -96.7% | COLO 205 colon -61.2%

COc1cccc(C(=O)NNc2nc(Cl)nc(N3CCN(C(c4ccccc4)c4ccccc4)CC3)n2)c1
active: NCI-H522 lung -13.6%
inactive: NCI-H23 lung 45.3% | NCI-H226 lung 94.9% | NCI-H322M lung 88.9% | HOP-62 NSCLC 92.8% | HOP-92 NSCLC 77% | A549/ATCC NSCLC 101% | 786-0 renal 82% | COLO 205 colon 76.6%

CCCCCCCCO/N=C\c1c2c(O)c3c(O)c(C)c4c(c3c1O)C(=O)C(C)(O/C=C\C(OC)C(C)C(OC(C)=O)C(C)C(O)C(C)C(O)C(C)/C=C\C=C(\C)C(=O)N2)O4 (stereo not given)
active: HOP-92 NSCLC -4.97% | NCI-H522 lung 5.64% | COLO 205 colon 4.9%
inactive: NCI-H23 lung 22.2% | NCI-H226 lung 28% | NCI-H322M lung 45.9% | HOP-62 NSCLC 36% | A549/ATCC NSCLC 17.4% | 786-0 renal 27.9%

CCN(CC)CC[n+]1cc2cc(OC)c(OC)cc2c2ccc3cc4c(cc3c21)OCO4
active: NCI-H23 lung 3.47% | HOP-62 NSCLC -4.95% | NCI-H522 lung -19.1% | A549/ATCC NSCLC -41.2% | 786-0 renal 3.36%
inactive: NCI-H226 lung 29.7% | HOP-92 NSCLC 14.7% | COLO 205 colon 13.9%

CC[C@]12C=CCN3CC[C@@]4(c5cc(NC(=O)CCC(=O)O[C@H]6CC[C@H]7[C@@H]8CCC9=CC(=O)CC[C@@H]9[C@H]8CC[C@]67C)c(OC)cc5N(C)[C@H]4[C@@](O)(C(=O)OC)[C@@H]1OC(C)=O)[C@@H]32
inactive: NCI-H23 lung 90.7% | NCI-H226 lung 86.5% | HOP-62 NSCLC 89.3% | NCI-H460 lung 77.4% | HOP-92 NSCLC 64.6% | NCI-H522 lung 69.9% | A549/ATCC NSCLC 74.3% | 786-0 renal 86% | COLO 205 colon 89.8%

Cn1nc(CC#N)c2c(=N)n(N)cnc21
inactive: NCI-H23 lung 104% | NCI-H226 lung 108% | HOP-62 NSCLC 101% | NCI-H460 lung 102% | HOP-92 NSCLC 98.8% | NCI-H522 lung 110% | A549/ATCC NSCLC 113% | 786-0 renal 123% | COLO 205 colon 105%

O=C(O)c1ccc(-c2nn(-c3ccc(C(F)(F)F)cc3)cc2CNc2ccc(Oc3ccccc3)cc2)cc1
inactive: NCI-H23 lung 91.7% | NCI-H226 lung 86.8% | HOP-62 NSCLC 103% | NCI-H460 lung 87.4% | HOP-92 NSCLC 93.3% | NCI-H522 lung 80.2% | A549/ATCC NSCLC 47.9% | 786-0 renal 93.4% | COLO 205 colon 111%

O=C1CC(=O)OC(c2ccc([N+](=O)[O-])cc2)O1
inactive: NCI-H23 lung 43.6% | NCI-H226 lung 34.8% | HOP-62 NSCLC 26.5% | NCI-H460 lung 35.6% | HOP-92 NSCLC 36.9% | A549/ATCC NSCLC 33.6%
active: NCI-H522 lung -65.5% | 786-0 renal -73.8% | COLO 205 colon -31%

CC(=O)c1ccc(NS(=O)(=O)c2cccc(C(=O)Nc3ccc(Br)cc3)c2)cc1
inactive: NCI-H23 lung 36.4% [25 µM] | NCI-H226 lung 43% [25 µM] | HOP-62 NSCLC 82% [25 µM] | NCI-H460 lung 75.7% [25 µM] | HOP-92 NSCLC 47.7% [25 µM] | NCI-H522 lung 46.4% [25 µM] | A549/ATCC NSCLC 61.9% [25 µM] | 786-0 renal 58.7% [25 µM] | COLO 205 colon 77.7% [25 µM]

CN1CCC(=C(c2ccccc2)c2ccccc2)C(c2ccccc2)C1 (stereo not given)
inactive: NCI-H23 lung 88.1% | NCI-H226 lung 96.3% | HOP-62 NSCLC 101% | NCI-H460 lung 103% | HOP-92 NSCLC 82.8% | NCI-H522 lung 85.2% | A549/ATCC NSCLC 90.8% | 786-0 renal 95.1% | COLO 205 colon 83%

Nc1nc(Nc2ccccc2SSc2ccccc2Nc2nc(N)nc(-c3ccc(C(F)(F)F)cc3)n2)nc(-c2ccc(C(F)(F)F)cc2)n1
active: A549/ATCC NSCLC 5.2%
inactive: NCI-H23 lung 31.5% | NCI-H226 lung 55.3% | HOP-62 NSCLC 47.8% | NCI-H460 lung 40% | HOP-92 NSCLC 90.7% | NCI-H522 lung 80% | 786-0 renal 81.4% | COLO 205 colon 86.1%

CCCCCN1C=C/C(=C\C(=O)N2CCCc3ccccc32)c2ccccc21
inactive: NCI-H23 lung 57.5% | NCI-H226 lung 79.3% | HOP-62 NSCLC 107% | HOP-92 NSCLC 73.5% | NCI-H522 lung 68.5% | A549/ATCC NSCLC 89.4% | 786-0 renal 95.6% | COLO 205 colon 96.8%

CCCCCC(=O)Oc1ccc(/C(=C(/C)Cc2ccc(OC)cc2)c2ccc(OCCCN(C)C)cc2)cc1
inactive: NCI-H23 lung 76.7% | NCI-H226 lung 93.3% | HOP-62 NSCLC 80.4% | NCI-H460 lung 69.6% | HOP-92 NSCLC 73.4% | NCI-H522 lung 98.1% | A549/ATCC NSCLC 76.1% | 786-0 renal 58.4% | COLO 205 colon 55.6%

C=C1C(=O)O[C@H]2[C@H]1CC/C(CNC(=O)/C=C/c1ccccc1)=C\CC[C@@]1(C)O[C@@H]21
active: HOP-92 NSCLC -40.9% | NCI-H522 lung -86.8% | 786-0 renal -64.4% | COLO 205 colon -64.7%
inactive: NCI-H23 lung 54.5% | NCI-H226 lung 64.8% | HOP-62 NSCLC 80.3% | NCI-H460 lung 39.7% | A549/ATCC NSCLC 46.8%

COc1cccc(-c2ccc3c(c2)NC(=O)/C3=C\c2ccc[nH]2)c1
inactive: NCI-H23 lung 31.4% | NCI-H226 lung 50.5% | HOP-62 NSCLC 62.7% | NCI-H460 lung 11.5% | HOP-92 NSCLC 93.5% | NCI-H522 lung 10.4% | A549/ATCC NSCLC 57.1% | 786-0 renal 48.1% | COLO 205 colon 30%

Cc1c(C(=O)NCCC(=O)NO)sc2ncnc(Nc3ccc(NC(=O)Nc4cccc(C(F)(F)F)c4)cc3)c12
inactive: NCI-H23 lung 100% | NCI-H226 lung 97.9% | HOP-62 NSCLC 102% | HOP-92 NSCLC 115% | NCI-H522 lung 94.4% | A549/ATCC NSCLC 104% | 786-0 renal 116% | COLO 205 colon 113%
